Data published in PubChem BioAssay (NCI).
This is part of a sample that, as a whole, favours compounds with a hit. Of some 83,000 tested, about 20% had one in any assay.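 Single-dose data. Exposure time 48 hours. Values below 10 considered active.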 The source made the active and inactive calls.

Experiments:
Assay in all cases: NCI-60 one-dose screen, 48 h (100 = growth as untreated, 0 = no growth, -100 = all killed)
Settings in all cases: 10 µM unless noted
[1] = tested on: NCI-H23 lung
[2] = tested on: NCI-H226 lung
[3] = tested on: NCI-H322M lung
[4] = tested on: HOP-62 NSCLC
[5] = tested on: NCI-H460 lung
[6] = tested on: HOP-92 NSCLC
[7] = tested on: NCI-H522 lung
[8] = tested on: A549/ATCC NSCLC
[9] = tested on: 786-0 renal
[10] = tested on: COLO 205 colon

Measured: growth

O=C1OCC2=C1C(c1cccc(C(F)(F)F)c1)c1cc3c(cc1N2CCO)OCO3 (stereo not given)
active: [10] -2.39%
inactive: [1] 29.5% | [2] 66% | [3] 42.4% | [4] 33% | [5] 13% | [6] 51.4% | [7] 16.1% | [8] 28.9% | [9] 28.5%

Nc1nc(C(=O)N/N=C/c2ccc(N3CCOCC3)cc2)nn1-c1ccc(S(N)(=O)=O)cc1
inactive: [1] 100% | [2] 96.7% | [3] 106% | [4] 103% | [5] 110% | [6] 97.7% | [7] 101% | [8] 100% | [9] 95.7% | [10] 120%

COc1cc(/C=C\c2cc(/C=C\c3ccc(O)c(OC)c3)n(C(=O)CNc3ccc(Cl)cc3)n2)ccc1O
active: [5] 6.98% | [7] 2.11%
inactive: [1] 24% | [2] 51.2% | [3] 39.2% | [4] 23.3% | [6] 66.9% | [8] 19.5% | [9] 15.7% | [10] 90.4%

Cc1cccc(N2CCN(C(=S)c3ccc4c(c3)OCO4)CC2)c1
inactive: [1] 31.3% | [2] 57.2% | [3] 33.2% | [4] 28.9% | [6] 74.4% | [8] 31.7% | [9] 30.2%
active: [5] 8.2% | [7] -25.2% | [10] -36%

CC[C@H](C)[C@H](NC(=O)[C@H](CCCNC(=N)N)NC(=O)[C@H](Cc1c[nH]c2ccccc12)NC(=O)[C@@H](NC(=O)[C@H](CCCCN)NC(=O)[C@H](CCCCN)NC(=O)[C@@H](NC(=O)[C@@H](NC(=O)[C@@H](NC(=O)[C@H](CCCCN)NC(=O)[C@H](Cc1ccccc1)NC(=O)[C@H](CCCCN)NC(=O)[C@H](CCCCN)NC(=O)[C@H](Cc1ccccc1)NC(=O)[C@@H](NC(=O)[C@@H](N)CCCCN)[C@@H](C)CC)[C@@H](C)O)[C@@H](C)CC)[C@@H](C)CC)C(C)C)C(=O)N[C@@H](Cc1ccccc1)C(=O)NCC(=O)N[C@@H](CCCNC(=N)N)C(=O)N[C@@H](Cc1ccccc1)C(N)=O
inactive: [7] 14.1%
active: [1] -37.9% | [2] 1.83% | [3] -50.5% | [4] -41.7% | [5] -5.53% | [6] -20.3% | [8] -40.6% | [9] -31.3% | [10] -55.3%

CC[C@H](CC[C@@H](C)[C@H]1CC[C@H]2[C@@H]3CC[C@@H]4CC(=O)/C(=C\c5ccncc5)C[C@]4(C)[C@H]3CC[C@]12C)C(C)C
inactive: [1] 99.4% | [2] 103% | [3] 98.3% | [4] 99.3% | [5] 109% | [6] 91.5% | [7] 95.3% | [8] 99.2% | [9] 95.7% | [10] 107%

O=C(CSc1nc2ccc([N+](=O)[O-])cc2[nH]1)Nc1ccc(Br)cc1
inactive: [1] 44.1% | [2] 47.9% | [3] 86.7% | [4] 50.9% | [5] 47.7% | [7] 20.9% | [8] 44.5% | [9] 48.3% | [10] 41.2%
active: [6] -8.92%

O=C(Nc1cccnc1Nc1ccc(Cl)cc1)c1cn(Cc2ccc(F)cc2)nn1
inactive: [1] 99.4% | [2] 94.2% | [3] 98.5% | [4] 112% | [5] 107% | [6] 102% | [7] 91.1% | [8] 103% | [9] 86.9% | [10] 124%

CC(=O)N(Cc1ccccc1)c1nc2ccc(O)c(CN(C)C)c2s1
inactive: [1] 96.7% | [2] 90.5% | [3] 103% | [4] 90.6% | [5] 100% | [6] 37.6% | [7] 90.2% | [8] 98.4% | [9] 97.6% | [10] 116%

CC(=O)N/C(=C1/OC(C(O)C(O)C(O)CO)CN1C)[P+](c1ccccc1)(c1ccccc1)c1ccccc1 (stereo not given)
inactive: [1] 106% | [2] 97.6% | [3] 95.1% | [4] 91.4% | [5] 108% | [6] 101% | [7] 93.5% | [8] 102% | [9] 102% | [10] 107%

Cn1c(O)c(C(/C=C/c2ccccc2)=Nc2ccccc2N)c(=O)n(C)c1=O
inactive: [1] 94.2% | [2] 97.9% | [3] 105% | [4] 105% | [5] 104% | [6] 82.4% | [7] 90.3% | [8] 103% | [9] 103% | [10] 95%

O=C(N=Nc1c(O)[nH]c2ccccc12)Nc1ccc(Cl)cc1
inactive: [1] 93% | [2] 95.5% | [3] 75.3% | [4] 98.6% | [5] 91.3% | [6] 80% | [7] 89.8% | [8] 92.5% | [9] 97.8% | [10] 99.5%

CCOC(=O)N1CCN(S(=O)(=O)c2oc(-c3ccc(Cl)cc3)nc2C#N)CC1
active: [7] -6.61%
inactive: [1] 75.9% | [2] 93.4% | [3] 99.3% | [4] 96% | [5] 103% | [6] 97.6% | [8] 96.8% | [9] 92.7% | [10] 47%

CC1=C(C(=O)n2c3ccccc3c3ccccc32)C(c2cccc([N+](=O)[O-])c2)C(C(=O)n2c3ccccc3c3ccccc32)=C(C)N1
inactive: [1] 91.9% | [2] 96.9% | [3] 98.4% | [4] 102% | [5] 102% | [6] 93.8% | [7] 101% | [8] 102% | [9] 103% | [10] 108%

N#C/C(=C\c1ccc(Cl)cc1Cl)C(=O)Nc1ncc(Cc2ccc(Cl)c(Cl)c2)s1
inactive: [1] 91.8% | [2] 93.4% | [3] 76.4% | [4] 82.9% | [5] 101% | [6] 70.7% | [7] 79.1% | [8] 89.3% | [9] 93.2% | [10] 112%

CC1(C)CC[C@]2(C(=O)N3CCOCC3)CC[C@]3(C)C(=CC[C@@H]4[C@@]5(C)C/C(=C/c6ccncc6)C(=O)C(C)(C)[C@@H]5CC[C@]43C)[C@@H]2C1
inactive: [1] 19.5% | [3] 40.9% | [4] 19.8% | [8] 15.2% | [9] 26.2%
active: [2] -20.4% | [5] -21.8% | [6] -6.7% | [7] -1.2% | [10] -21.1%

C=CC(=O)NCCOc1cccc(Nc2cc(NCCCNC(=O)C3CCC3)c(Br)cn2)c1
active: [1] -25.8% | [2] -14.1% | [3] -6.07% | [4] -22.4% | [5] -18% | [6] -28.5% | [7] -19.3% | [8] -16.7% | [9] -35.7% | [10] -42.7%

CCCCSCC(=O)c1ccccc1
inactive: [1] 86.2% | [2] 99.6% | [3] 89.7% | [4] 80.9% | [5] 109% | [6] 94.5% | [7] 58.2% | [8] 78.1% | [9] 99.8% | [10] 100%

CS(=O)(=O)Cc1cnc(C2OCCO2)s1
inactive: [1] 107% | [2] 96.4% | [3] 100% | [4] 113% | [5] 112% | [6] 82.4% | [7] 88.7% | [8] 94.8% | [9] 104% | [10] 116%

CN(C)c1ccc(/C=C/C(=O)c2ccccc2)cc1
inactive: [1] 97.8% | [2] 99.9% | [3] 98.4% | [4] 81% | [5] 105% | [6] 88% | [7] 60.3% | [8] 65.4% | [9] 88.8% | [10] 93.7%

CCOC(=O)c1c2c(n3ccccc13)C(=O)c1ncccc1C2=O
active: [1] 4.7% | [2] 9.64% | [4] -11.7% | [5] 1.12% | [7] -22.2% | [8] 8.27% | [9] 2.37%
inactive: [3] 11.4% | [6] 28.4% | [10] 20.7%

O=C1N[C@@H]2[C@@H](O)[C@@H](O)[C@H](O)C[C@H]2c2cc3c(c(O)c21)OCCO3
active: [1] -40.9% | [2] -11.3% | [3] -24.3% | [4] -26.5% | [5] 1.26% | [6] -20.1% | [7] -36.1% | [8] -14.3% | [9] -1.5% | [10] -49%

O=C1/C(=C/c2ccccc2[N+](=O)[O-])COc2ccc(O)cc21
inactive: [1] 18.8% | [2] 66.4% | [3] 60.9% | [4] 29.1% | [5] 29% | [6] 40% | [8] 54.1%
active: [7] -40.8% | [9] -41.3% | [10] -32.6%

Fc1ccc(CNc2c3ccccc3nc3ccccc23)cc1
inactive: [1] 31.6% | [2] 51.8% | [3] 38.5% | [4] 43% | [6] 17.2% | [7] 52.4% | [8] 23.7% | [9] 27.6%
active: [5] 8.85% | [10] 7.53%

N#Cc1c(-c2cccc([N+](=O)[O-])c2)cc(-c2ccc(Nc3nc(Nc4ccc(F)cc4)nc(Nc4ccc(F)cc4)n3)cc2)nc1N
inactive: [1] 98.6% | [2] 123% | [3] 97.9% | [4] 85.9% | [5] 146% | [6] 55.4% | [7] 104% | [8] 86% | [9] 94.6% | [10] 117%

C=C1C(=O)O[C@H]2[C@H]1CC/C(CNC(=O)c1cc3ccccc3[nH]1)=C\CC[C@@]1(C)O[C@@H]21
inactive: [3] 63.8%
active: [1] -42.3% | [2] -42.9% | [4] 9.39% | [5] -19.7% | [6] -51.1% | [7] -75.4% | [8] 9.2% | [9] -67.3% | [10] -83.3%
